Experimental data taken from the supplement of paper PMC10981050.

test system: OCI-AML2; assay: cell viability relative to vehicle control; higher = less cytotoxic; settings: 10 µM; SRSF2 genotype: wt/wt
In short: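 After removal of identity-inconsistent compounds, the Selleck bioactive, kinase and epigenetic probe libraries were screened on CRISPR-edited mutant clones and isogenic wild-type clones of four leukaemia lines. Plates were 384-well, each well holding 2000 cells in 50 µL medium and receiving a single 10 µM acoustically dispensed dose. CellTiter-Glo luminescence was read 48 h later, after the supernatant was taken off. Genedata Screener was used to express viability as percent of the on-plate vehicle control.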

First: COc1nc2ccc(Br)cc2cc1[C@@H](c1ccccc1)[C@@](O)(CCN(C)C)c1cccc2ccccc12 [Bedaquiline]
Second: Cc1cc(C)nc(SCC(=O)Nc2ncc(Cc3cccc4ccccc34)s2)n1
The cell viability of the first is lower: 55.4% for the first, 66.4% for the second.

Going from `CC(C)=CCC/C(C)=C/C=O` [Citral] to `O=C(/C=C/c1ccc(O)c(O)c1)c1ccc(O)cc1O` [Butein], the cell viability falls from 92% to 77.8%.

Compared with `COc1ccc(CCc2nc3cc(-c4c(C)noc4C)ccc3n2C[C@H](C)N2CCOCC2)cc1Cl`, `COc1ccc(CCNCc2ccc(OCc3ccc(Cl)nc3)c(OC)c2)cc1OC` is higher in cell viability: 60.6% for the first, 83.5% for the second.

Work on `CC(O)c1cc(C(=O)N[C@@H](C)Cn2ccc(-c3ccc(C#N)c(Cl)c3)n2)n[nH]1` (some centres not stated) yielded a cell viability of 102%.
